Assay results as given in PubChem BioAssay AID1645879 (National Center for Advancing Translational Sciences (NCATS), 2021).
Records with an inconclusive call do not appear. A call without a number means that no potency is given here. Active and inactive are the calls of the source. The call rests on the fitted dose curve; in most records, active means well fitted inhibition curve with a large enough effect; inconclusive means small, poorly fitted or top-dose-only effect; inactive means no such curve, though single readings can be large or run the other way.

Experiment: Counterscreen qHTS assay for inhibitors of N-terminal methyltransferase 1 (NTMT1): SPKRIA Counterscreen Assay
Details: biochemical qHTS; series mostly up to 99.2 µM
Method in brief: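 Luminescent SAH detection after 30 min room-temperature reaction with 1 uM SPKRIA, following 15 min compound preincubation. Percent inhibition, normalized to control, fitted by 4-parameter Hill equation.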

**Q.** With `COc1cc(/C=C\c2ccc(O)cc2)cc(OC)c1` as the compound, how does the Potency read?
**A.** The Potency was “inactive”.

**Q.** Which Potency does the source give for `COc1ccc(Nc2ncnc3sc4c(c23)CCCC4)cc1` here?
**A.** Its Potency is 20 µM (active).

**Q.** Which Potency does the source give for `OCc1cccc(-c2noc(-c3ccccc3F)n2)c1` here?
**A.** Its Potency is “inactive”.

**Q.** With `c1cncc(-c2ccc3ncnc(NCc4cccs4)c3c2)c1` as the compound, how does the Potency read?
**A.** The Potency was 44.7 µM (active).

**Q.** With `Cc1ccnc(NC(=S)N2CCNCC2)c1` as the compound, how does the Potency read?
**A.** The Potency was “inactive”.

**Q.** Which Potency does the source give for `O=C(Nc1onc2c1CCCC2)c1ccccc1` here?
**A.** The Potency was “inactive”.

**Q.** With `O=c1c(-c2ccc(O)cc2)coc2cc(O)ccc12` as the compound, how does the Potency read?
**A.** Its Potency is “inactive”.

**Q.** Which Potency does the source give for `O=c1c2cc3c(cc2nc2sc(Nc4ccccc4)nn12)OCO3` here?
**A.** The Potency was “inactive”.

**Q.** For `O=C(c1ccc(/C=C/c2n[nH]c3ccccc23)cc1)N1CCNCC1`, which Potency is on record?
**A.** The Potency was “inactive”.

**Q.** Which Potency does the source give for `CC(=O)Nc1sc2c(c1-c1ccc3scnc3c1)CCNC2` here?
**A.** Its Potency is “inactive”.

**Q.** For `COc1cc2c(cc1O)CC[C@H]1[C@@H]2CC[C@]2(C)[C@H](O)CC[C@@H]12`, which Potency is on record?
**A.** The Potency was 50.1 µM (active).

**Q.** With `Cc1ccc(-n2ncc3c(NCCCN(C)C)ncnc32)cc1Cl` as the compound, how does the Potency read?
**A.** Its Potency is 44.7 µM (active).

**Q.** For `Cc1cccc(C(=O)Nc2sc3c(c2C(=O)O)CCCC3)c1`, which Potency is on record?
**A.** The Potency was 50.1 µM (active).

**Q.** For `CNc1sc(-c2cccc3ccccc23)nc1C#N`, which Potency is on record?
**A.** The Potency was “inactive”.

**Q.** With `CC(C)CCNc1ncnc2c1cnn2-c1cccc(Cl)c1` as the compound, how does the Potency read?
**A.** The Potency was 22.4 µM (active).

**Q.** For `NC(=O)C1CCN(c2nc(-c3cccc4ccccc34)cs2)CC1`, which Potency is on record?
**A.** The Potency was “inactive”.

**Q.** Which Potency does the source give for `Cc1ccc(Nc2ncnc3c2cnn3-c2ccccc2)c(C)c1` here?
**A.** The Potency was 7.94 µM (active).

**Q.** For `COc1cccc(/C=C/c2nc(C#N)c(NCCN(C)C)o2)c1`, which Potency is on record?
**A.** The Potency was “inactive”.

**Q.** With `CCc1cc(C(N)=S)ccn1` as the compound, how does the Potency read?
**A.** Its Potency is “inactive”.

**Q.** Which Potency does the source give for `CC[C@H](c1ccc(O)cc1)[C@@H](CC)c1ccc(O)cc1` here?
**A.** Its Potency is “inactive”.

**Q.** For `COc1ccc2[nH]c(S(=O)Cc3ncc(C)c(OC)c3C)nc2n1` (stereo not given), which Potency is on record?
**A.** Its Potency is “inactive”.

**Q.** Which Potency does the source give for `CN(C)CCC=C1c2ccccc2C=Cc2ccccc21` here?
**A.** The Potency was “inactive”.

**Q.** Which Potency does the source give for `CCCNC(=O)CSc1c(CCC)cnc2c1c(=O)n(C)c(=O)n2C` here?
**A.** Its Potency is “inactive”.

**Q.** For `CC(C)c1ccc(Nc2ncnc3c2nc2n3CCCC2)cc1`, which Potency is on record?
**A.** The Potency was 50.1 µM (active).

**Q.** Which Potency does the source give for `CC(=O)C1CCC2C3CCC4=CC(=O)CCC4(C)C3CCC12C` (stereo not given) here?
**A.** Its Potency is “inactive”.

**Q.** For `CCCn1c(/C=C/c2ccccc2)nc2ccccc21`, which Potency is on record?
**A.** The Potency was “inactive”.

**Q.** For `CC(C)(C)c1ccc(-c2csc(N3CCC(C(N)=O)CC3)n2)cc1`, which Potency is on record?
**A.** The Potency was “inactive”.

**Q.** With `O=C(O)c1ccc(-c2noc(-c3cccc(Cl)c3)n2)cc1` as the compound, how does the Potency read?
**A.** The Potency was “inactive”.

**Q.** With `Cc1cc(C)nc(NC(=S)N2CCN(c3ccccn3)CC2)c1` as the compound, how does the Potency read?
**A.** Its Potency is “inactive”.

**Q.** With `Cc1c(Cl)ccc2sc(N3CCN(C(=O)C4CC4)CC3)nc12` as the compound, how does the Potency read?
**A.** The Potency was “inactive”.

**Q.** Which Potency does the source give for `NC(=O)C1CCN(c2nc(-c3ccc4c(c3)CCO4)cs2)CC1` here?
**A.** The Potency was “inactive”.

**Q.** For `Cc1ccc2nc(-c3ccc(O)cc3)c(Nc3ccc(Cl)cc3)n2c1`, which Potency is on record?
**A.** Its Potency is “inactive”.

**Q.** For `C[C@]12CCC3=C4CCC(=O)C=C4CC[C@H]3[C@@H]1CC[C@@]2(O)CC#N`, which Potency is on record?
**A.** The Potency was “inactive”.

**Q.** Which Potency does the source give for `O=C(Nc1noc2ccccc12)c1ccc(F)cc1` here?
**A.** Its Potency is 39.8 µM (active).

**Q.** Which Potency does the source give for `NC(=O)C1CCN(c2nc(-c3ccc(F)cc3)cs2)CC1` here?
**A.** Its Potency is 44.7 µM (active).
